From PubChem BioAssay
Sampled rows, rich in hits. Any-hit rate of the full collection: about 5.3%.
Tau fibril ThT: qHTS for Inhibitors of Tau Fibril Formation, Thioflavin T Binding | AID 1460, 2008 | recombinant tau K18 P301L, heparin-induced fibrillization, ThT fluorescence | Microtubule-associated protein tau (Homo sapiens), P10636 | Potency, µM (series often up to 57.4 µM), inactives show at the top dose activity, negative = inhibition, actives largely listed as inhibitors | 270,000 tested, 2.1% active; also: potency is read from the fitted curve at half-maximal effect; nearly all actives have a fitted effect of over 55% in size
Target sequence (P10636 561-689 P618L limits assumed): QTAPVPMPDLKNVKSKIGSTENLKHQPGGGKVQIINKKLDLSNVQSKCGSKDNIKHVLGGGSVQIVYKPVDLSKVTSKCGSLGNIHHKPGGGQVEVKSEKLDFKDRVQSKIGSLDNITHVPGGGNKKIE
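Recombinant human tau K18 fragment […] carrying P301L, 15 uM unlabeled plus 0.24 uM Alexa 594-labeled, was fibrillized with 20 uM heparin in 100 mM sodium acetate pH 7 for 6 hr at 37 C; 30 uM ThT fluorescence read after 1 hr.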
JMJD2E inh: qHTS Assay for Inhibitors of Human Jumonji Domain Containing 2E (JMJD2E) | Lysine-specific demethylase 4E (Homo sapiens), B2RXH2 | JMJD2E catalytic domain, FDH-coupled NADH fluorescence (FDH is formaldehyde dehydrogenase) | Potency, µM (highest dose often 57.1 µM), without a hit: at the highest dose activity change, negative = inhibition, actives largely listed as inhibitors | 230,000 tested, 1.6% active | AID 2147, 2009; active = well fitted inhibition curve with a large enough effect, not every such curve was filed as active; inconclusive = small, poorly fitted or top-dose-only effect, or another doubt; inactive = no such curve, though single readings can be large or run the other way;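 also: potency is read from the fitted curve at half-maximal effect; 0% = wells with enzyme and -100% = buffer wells without enzyme; nearly all actives have a fitted effect of over 50% in size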
Target sequence (B2RXH2 1-337 limits assumed): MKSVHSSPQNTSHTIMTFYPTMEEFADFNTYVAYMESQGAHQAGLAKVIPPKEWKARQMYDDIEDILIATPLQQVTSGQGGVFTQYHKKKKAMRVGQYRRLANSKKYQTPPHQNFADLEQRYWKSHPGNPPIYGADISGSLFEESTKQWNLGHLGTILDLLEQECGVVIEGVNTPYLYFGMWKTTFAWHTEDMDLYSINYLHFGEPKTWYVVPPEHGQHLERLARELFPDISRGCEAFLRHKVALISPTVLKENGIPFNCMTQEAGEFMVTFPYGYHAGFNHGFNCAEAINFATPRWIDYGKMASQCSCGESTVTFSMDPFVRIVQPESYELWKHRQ
Tau fluor counter: Counterscreen qHTS for Inhibitors of Tau Fibril Formation, Fluorescence Polarization. tau K18 P301L (four-repeat tau fragment) Alexa594 fluorescence, heparin fibrillization. Potency, µM (highest dose often 57.7 µM), for inactives: at the top dose activity change, negative = decrease. 280,000 tested, 0.93% active; also: potency is read from the fitted curve at half-maximal effect; nearly all actives have a fitted effect of over 55% in size
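Human K18 P301L tau (15 uM unlabeled plus 0.24 uM Alexa 594-labeled, final) in 100 mM sodium acetate pH 7 was mixed with compound and 20 uM heparin and incubated 6 hr at 37 C.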
Sfp PPTase inh: qHTS Assay for Inhibitors of Bacillus subtilis Sfp phosphopantetheinyl transferase (PPTase); 4'-phosphopantetheinyl transferase ffp (Bacillus subtilis), Q9F4F7; Biochemical Sfp PPTase activity, qHTS; Potency, µM, without a hit: largest response in the series, negative = inhibition, hits mostly inhibitors; 310,000 tested, 3.5% active;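 also: the enzyme is Sfp with the accession as filed and its product quenches rhodamine fluorescence; potency is read from the fitted curve at half-maximal effect; 0% = enzyme reaction without inhibitor and -100% = no enzyme wells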
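Fluorescence-quenching assay: 15 nM Sfp-PPTase preincubated 15 min at room temperature with compound, then 5 uM rhodamine-CoA and 12.5 uM BHQ-2-labelled YbbR peptide added. Fluorescence (ex 525/em 598 nm) read at start and after 30 min; difference gives rate.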
Tau fibril FP: qHTS for Inhibitors of Tau Fibril Formation, Fluorescence Polarization. Potency, µM (doses to about 57.7 µM), for inactives: at the highest dose activity, negative = inhibition, actives largely listed as inhibitors. AID 1468, 2008. Microtubule-associated protein tau (Homo sapiens), P10636. K18 P301L tau heparin fibrillization, Alexa594 FP, 6 h. 280,000 tested, 0.39% active; also: potency is read from the fitted curve at half-maximal effect; nearly all actives have a fitted effect of over 55% in size
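Human K18 P301L fragment (15 uM unlabeled plus 0.24 uM Alexa 594-labeled) in 100 mM sodium acetate pH 7 with compound, aggregation induced by 20 uM heparin for 6 hr at 37 C. ThT (30 uM) added for 1 hr, then Alexa 594 FP read.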
Coupling enz: qHTS Assay for Inhibitors of Fructose-1,6-bisphosphate Aldolase from Giardia Lamblia: Coupling assay counterscreen; coupling enzyme system counterscreen, AmpLite Red fluorescence; activity change, negative = inhibition, % at 58.2 µM, hits read low; 290,000 tested, 0.67% active; AID 2472, 2010; in the data active = activity change below about -30%
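Compounds tested against the coupling enzymes alone at 57.5 uM final; readout was AmpLite Red fluorescence (525/598 nm) after 20 min at RT.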
Active calls of the source: *; u = inconclusive; x = no result shown; ! = not confirmed by another sample; [ ] = remark or other dose. Unless noted, calls follow the shape of the dose curve; as a rule, active = well fitted curve in the direction sought with a large enough effect; inconclusive = small, poorly fitted or top-dose-only effect, or another doubt; inactive = no such curve, though single readings can be large; an effect the other way counts as inactive or inconclusive. Unless noted, % is scaled to controls: 0 for no effect and ±100 for the full control effect.

SMILES | Tau fibril ThT | JMJD2E inh | Tau fluor counter | Sfp PPTase inh | Tau fibril FP | Coupling enz
COc1ccccc1COCC(O)CNCCc1ccc(C(F)(F)F)cc1 (stereo not given) | x | x | x | u | x | 3
COc1cc(N=Nc2c(O)c3ccccc3[nH]c2=O)c(OC)cc1N=Nc1ccccc1 | 7.1µM* | -9% | u | -8% | -12% | -1
COC(=O)[C@@H]1C[C@@]2(O)[C@H](O)[C@H](O)[C@H](O)C[C@H]2N1Cc1ccc(-c2ccccc2)cc1 | -9% | 8.9µM*! | -8% | 6% | -4% | 0
C=C1CCN(C(Cc2ccccc2)C(=O)O)S(=O)(=O)c2ccccc21 (stereo not given) | x | x | x | 19% | x | 6
COC(=O)[C@H](CCSC)NC(=O)c1cc2c(cn1)[nH]c1ccccc12 | x | x | x | 8.9µM* | x | 0
O=C(CCCC[C@@H]1SC[C@H]2NC(=O)N[C@H]12)Nc1ccc(C(=O)O)cc1 | x | x | x | -17% | x | 2
CC1Cc2ccccc2N1S(=O)(=O)c1nnc(NC(=O)c2ccccc2)s1 (stereo not given) | u | x | -13% | x | 4% | x
CCC(C)NC(=O)c1sc2nc(C)c(C(=O)Nc3ccc(C)cc3C)c(-c3ccccc3Cl)c2c1N (stereo not given) | -15% | x | -13% | x | -1% | x
COc1ccccc1OCC(=O)Nc1cc2c(cc1C(=O)O)OCCCO2 | x | x | x | 79µM* | x | 10
Oc1cc(-c2ccccc2)c2ccccc2c1 | 14µM* | u | u | -15% | u | -60*
O=C(CSc1ncnc2ccccc12)NCc1ccco1 | -12% | 2% | -4% | 1% | -3% | 0
COc1cccc(C(c2c(N)[nH]c(=S)[nH]c2=O)c2c(N)[nH]c(=S)[nH]c2=O)c1 | x | -7% | -6% | 79µM* | -1% | -4
C[C@@H](Oc1ccc(Oc2cnc3ccc(Cl)cc3n2)cc1)C(=O)O | -1% | -1% | -7% | x | u | x
O=C(NC(=S)Nc1nc2c(s1)CSc1ccccc1-2)c1ccccc1 | u | -27% | -25% | 45µM* | -4% | 5
Oc1ccc([C@@H]2CNCCc3c2cc(O)c(O)c3Cl)cc1 | -25% | 11µM* | -18% | 56µM* | -2% | -9
Oc1ccccc1/C=N/n1c(-c2ccccc2)n[nH]c1=S | x | x | x | u | x | -1
CCOC(=O)c1ccc(N2C(=O)CC(Sc3nc(C)cc(C)n3)C2=O)cc1 (stereo not given) | x | x | x | 14% | x | 2
Cc1ccc2nc(-c3c[nH]c4ccccc34)c(Nc3ccc(F)cc3)n2c1 | -11% | x | 5µM*[quencher] | x | u | x
CCc1cc(N2CCOCC2)cc2c1[nH]c1ccccc12 | u | u | -29% | 50µM* | -4% | -43*
COc1cc(C(C(=O)NC(C)(C)C)N(Cc2ccccc2)C(=O)c2cnccn2)cc(OC)c1OC (stereo not given) | -5% | -4% | 8% | 11% | 4% | 1
O=C(Cc1ccc(S(=O)(=O)N2CCOCC2)s1)Nc1nc2c(s1)CCCC2 | u | -28% | -12% | -107% | 7% | -59*
Cc1ccc(CN(Cc2ccco2)C(=O)COc2ccc(Cl)cc2)o1 | -7% | x | -2% | x | -2% | x
O=C(/C=C\c1ccc(-c2cccc([N+](=O)[O-])c2)o1)N1CCOCC1 | u | 16µM* | u | 20µM* | 1% | 2
Cc1cc(C)cc(NC(=O)Nc2ccc(N3CCCCC3)cc2)c1 | u | 4% | 20µM*[quencher] | 50µM* | 10% | -2
COc1ccc(OC2C=CC(C#Cc3ccccc3)OC2CO)cc1 (stereo not given) | u | x | -23%[11.6 µM] | -2% | -7%[11.6 µM] | -1
SMILES | Tau fibril ThT | JMJD2E inh | Tau fluor counter | Sfp PPTase inh | Tau fibril FP | Coupling enz
COC(=O)CC1Oc2ccc(F)cc2-n2cc(-c3ccc(C)cc3)nc21 (stereo not given) | -7% | x | -19% | x | u | x
CCn1c(CC2C(=O)N(C)c3ccccc32)nc2ccccc2c1=O (stereo not given) | -3% | x | 2% | x | 4% | x
Cc1cc(C)c2c(=O)n(CC(=O)Nc3ccc(Cl)cc3)sc2n1 | x | 28µM* | -27% | 3.5µM* | u | 6
S=c1nc[nH]c2c1ncn2C1CCCC1 | -6% | -6% | 2% | 11µM* | 1% | -5
Cc1ccc(-c2cc(C(F)F)nc(N3CCOCC3)n2)cc1 | -11% | u | -13% | -30% | -5% | -1
CCN(CCNCC(O)COc1ccccc1C(C)C)c1cccc(C)c1 (stereo not given) | x | x | x | 45µM* | x | -2
Cn1c(SCC(=O)c2cc(Cl)c(Cl)s2)nnc1-c1ccco1 | u | -5% | -19% | 18µM* | -13% | 13
Cc1nn(CCCC(=O)Nc2cc(Oc3ccccc3)cc([N+](=O)[O-])c2)c(C)c1[N+](=O)[O-] | -3% | -3% | 10µM*[quencher] | 11% | 7% | 0
C[C@@H]1C[C@@H]([C@@H](C)CC2CC(=O)NC(=O)C2)C(=O)[C@@H](C)C1 | 1% | x | -2% | 15% | -2% | 2
O=C(CNCC1CCCO1)NCc1ccco1 (stereo not given) | 4% | 6% | 1% | 45µM* | 3% | 2
CCOC(=O)c1ccc(NC(=O)Nc2ccc3c4c(cccc24)C(=O)N3CC)cc1 | u | 0% | 3.2µM*[quencher] | 3% | -13% | -1
CC(C)c1ccc(-c2cc(C(=O)NN3CCN(C)CC3)c3ccccc3n2)cc1 | 15% | -3% | 4% | 40µM* | -3% | -4
Cc1ccc(C)c(CSc2nc3ccncc3n2CC(=O)Nc2ccc(N(C)C)cc2)c1 | u | x | 10µM*[quencher] | x | u | x
CCC(C)Nc1nc(-c2cccc(OC)c2O)nc2ccccc12 (stereo not given) | u | -9% | 16µM*[quencher] | 12% | u | 1
CC1CN(CCOc2ccc(Cl)c(Cl)c2)CC(C)O1 (stereo not given) | x | x | x | -28% | x | -7
COC(=O)c1ccc(N2CCC(c3cc(-c4ccc(OC)cc4)n[nH]3)CC2)c([N+](=O)[O-])c1 | 3.5µM* | 3% | u | u | u | -1
COc1cc(/C=N/n2c(C3CCCCC3)n[nH]c2=S)ccc1O | x | x | x | u | x | 6
